Results as given in publication PMC4336329 (PLoS ONE, 2015).
Screen size: about 310,000 compounds; about 14,000 (4.5%) showed an effect of 50% or more. Effects have a minus sign here. The list comes from a sample in which strong results are over-represented; it also holds similar structures and randomly drawn compounds.

biological target: human ether-à-go-go-related gene (hERG) potassium channel (human, UniProt Q12809); assay: primary screen, population patch clamp on CHO cells stably expressing hERG; higher = less effect of the substance
Sequence (Q12809 whole entry, looked up): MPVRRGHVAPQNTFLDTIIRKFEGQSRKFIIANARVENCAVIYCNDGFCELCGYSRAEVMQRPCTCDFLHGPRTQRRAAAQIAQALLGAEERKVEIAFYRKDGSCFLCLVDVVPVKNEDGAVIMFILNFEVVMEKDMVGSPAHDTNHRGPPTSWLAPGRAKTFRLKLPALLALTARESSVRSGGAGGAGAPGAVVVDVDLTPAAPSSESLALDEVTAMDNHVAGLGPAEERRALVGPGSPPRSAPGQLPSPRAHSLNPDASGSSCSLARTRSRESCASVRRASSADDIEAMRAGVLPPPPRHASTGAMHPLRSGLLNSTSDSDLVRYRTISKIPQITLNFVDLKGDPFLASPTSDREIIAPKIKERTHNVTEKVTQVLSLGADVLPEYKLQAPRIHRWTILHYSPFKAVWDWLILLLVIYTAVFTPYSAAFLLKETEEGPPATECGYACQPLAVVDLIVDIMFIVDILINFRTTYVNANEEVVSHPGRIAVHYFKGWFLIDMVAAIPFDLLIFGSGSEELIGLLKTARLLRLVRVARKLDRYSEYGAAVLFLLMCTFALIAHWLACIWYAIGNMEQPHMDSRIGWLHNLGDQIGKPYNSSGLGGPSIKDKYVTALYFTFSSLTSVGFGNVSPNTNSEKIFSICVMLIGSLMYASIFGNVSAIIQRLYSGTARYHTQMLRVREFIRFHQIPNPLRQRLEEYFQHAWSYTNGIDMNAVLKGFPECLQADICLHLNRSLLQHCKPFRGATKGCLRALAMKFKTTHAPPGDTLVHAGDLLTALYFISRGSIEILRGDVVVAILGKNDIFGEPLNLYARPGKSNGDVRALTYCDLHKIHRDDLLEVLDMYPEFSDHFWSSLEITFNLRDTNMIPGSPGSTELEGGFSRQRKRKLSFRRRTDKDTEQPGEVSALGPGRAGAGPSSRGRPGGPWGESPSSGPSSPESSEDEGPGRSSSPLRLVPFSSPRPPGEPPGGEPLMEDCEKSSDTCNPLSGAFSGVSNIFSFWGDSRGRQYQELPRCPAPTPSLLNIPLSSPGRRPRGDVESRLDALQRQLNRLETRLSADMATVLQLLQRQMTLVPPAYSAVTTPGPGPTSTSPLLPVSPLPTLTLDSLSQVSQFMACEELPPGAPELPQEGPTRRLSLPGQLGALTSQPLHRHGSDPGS
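Note: peak tail current of the secondary pulse compared with the same well before compound.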

Structure (SMILES)	hERG current change (%, negative = inhibition) at 10uM
COc1ccc(N(C(C)C(=O)N/N=C/c2ccc(OCC(C)C)cc2)S(C)(=O)=O)cc1 (stereo not drawn)	-9.12%
CSc1ccc(C(=S)N2CCN(Cc3ccccc3)CC2)cc1	-50.4%
Cc1ccc(NC(=O)NCCN2CCN(C(=O)Nc3ccc(C)cc3)CC2)cc1	-36.4%
CCC(Sc1nc(C)cc(=O)[nH]1)C(=O)Nc1sc2c(c1C#N)CCCC2 (stereo not drawn)	-19.1%
O=C(NCCCN1CCOCC1)c1ccc(Sc2ccccc2Cl)c([N+](=O)[O-])c1	-22.7%
COc1cc2c(c(OC)c1OC)C(=O)CC2	15.6%
COc1ccc(/C=C/c2nc(-c3ccccc3O)n[nH]2)cc1OC	12.1%
CCN(C(=O)COC(=O)C1CCN(S(=O)(=O)c2cccs2)CC1)c1ccccc1	22%
COc1ccc(OCC(O)CN2CCN(c3ccc(Cl)cc3)CC2)cc1 (stereo not drawn)	-30.7%
Cc1ccc(C(=O)ON=C2CCN(c3ccc([N+](=O)[O-])cc3)CC2)cc1	-60.9%
CCN(CC)CCCN(C(=O)c1ccco1)c1nc(-c2ccc(Cl)cc2)cs1.Cl	-71.2%
CCCc1nn(C)c(C(=O)Nc2ccc3ccccc3c2)c1Cl	8.62%
Cc1ccc2nc(SCC(=O)Nc3cccc([N+](=O)[O-])c3)[nH]c2c1	-11.7%
COc1ccc(-c2nc(SC(CC(=O)NCCN3CCOCC3)c3cccs3)n[nH]2)cc1 (stereo not drawn)	1.08%
O=C(Nc1ccccc1C(=O)N1CCCCC1)c1cc(F)c(F)cc1Cl	1.47%
O=C(CN1CCN(Cc2ccccc2F)C1=O)NC1CCCC1	1.87%
COc1ccc(-c2[nH]ncc2CN2CCC(OCc3ccccc3)CC2)c(F)c1	-80.7%
O=C(Cc1ccc(Cl)cc1Cl)OCC(=O)N1CCN(C(=O)c2ccco2)CC1	-57.6%
OCCCNc1ncnc2oc(-c3ccccc3)c(-c3ccccc3)c12	-13.2%
c1ccc(CSc2nnc3ccc(-c4cccs4)nn23)nc1	3.64%
O=C(NCCc1ccc(C(F)(F)F)cc1)C1CC(=O)N(c2ccc3c(c2)OCCO3)C1 (stereo not drawn)	-2.97%
CCCn1c(N2CCN(C(=O)N3CCCCC3)CC2)nc2ccccc21.Cl	-20.4%
CCN(CC)c1ccc(NC(=O)COc2ccccc2C#N)cc1S(=O)(=O)Nc1ccc(OC)cc1	13%
Cc1cc(C(F)F)n2nc(C(=O)Nc3sc4c(c3C(N)=O)CCC4)nc2n1	-60.9%

Structure (SMILES)	hERG current change (%, negative = inhibition) at 10uM
COc1ccc(/C=c2/sc3nc(-c4ccccc4)c(-c4ccccc4)n3c2=O)cc1	-13.9%
Cc1ccc(C)c(NC(=O)[C@@H]2CCCN2S(=O)(=O)c2ccccc2F)c1	10.9%
CCn1c(O)c(N=NC(=O)c2cccnc2)c2cc(Br)ccc21	-2.17%
CNC(=O)C1CC(=O)N(Cc2ccc(OC)c(OC)c2)C(=Nc2ccc(OC)cc2)S1 (stereo not drawn)	-6.01%
c1ccc(Cn2c3ccccc3c3nnc(SCCN4CCCCC4)nc32)cc1	-67.7%
Cc1cccc(NC(=O)[C@H](Cc2ccccc2)NC(=O)[C@@H]2Cc3ccccc3CN2)c1	-0.0161%
Cc1nc2ccc(Br)cn2c1NC(C)(C)C	-20.9%
COCCCNc1nc2c(-c3cccc(C(F)(F)F)c3)nnn2c2ccccc12	-1.31%
CCCc1cc(=O)oc2c(C)c(OCC(=O)NC3CCN(Cc4ccccc4)CC3)ccc12	-51.4%
COc1ccc(OC)c(S(=O)(=O)NCCc2csc(-c3cccnc3)n2)c1	4.92%
Cc1ccc(NC(=O)CSc2nc(N)cc(N)n2)cc1S(=O)(=O)N1CCOCC1	7.71%
Cc1nnsc1C(=O)NNc1ccc(C(C)(C)C)cc1	14.1%
Cc1ccccc1Cn1c(=O)n(Cc2ccco2)c(=O)c2ccccc21	2.24%
COc1ccc(CN(C)C(C)C(=O)Nc2cccc3ccccc23)cc1 (stereo not drawn)	-14.1%
COc1ccc(C(=O)NC2CCN(CC(=O)NC3CCCCC3)CC2)cc1	-17.3%
CCOc1ccc(NC(=O)NCCCN2CCCC2)cc1	-1.89%
C=Cn1cc[n+](CC(=O)c2ccc(-c3ccccc3)cc2)c1.[Br-]	7.91%
COc1c(C=O)cc2c3c1CCCN3CCC2	23.3%
O=C(/C=C/c1ccc(F)cc1)Nc1ccc(S(=O)(=O)N2CCOCC2)cc1	9%
N/C(Cc1nc(-c2ccc(F)cc2)cs1)=N\O	13.7%
O=[N+]([O-])CC(=Nc1ccc(Cl)cc1)N/N=C\c1oc(O)c2ccccc12	5.58%
Cc1c(Cl)ccc(S(=O)(=O)Nc2cccnc2)c1Cl	13.6%
Cc1nnsc1C(=O)N1CCCC(N2CCN(c3cccc(C(F)(F)F)c3)CC2)C1 (stereo not drawn)	-26.8%
CCc1ccc(-c2cn3nc(C)c(C)nc3n2)cc1	-50.8%

Structure (SMILES)	hERG current change (%, negative = inhibition) at 10uM
O=C(Nc1nc2n(n1)C(c1ccc(Cl)cc1)CC(c1ccc(Cl)cc1)N2)c1ccco1 (stereo not drawn)	-38.3%
CC(C)(C)OC(=O)N1CCC(c2c(C(=O)O)cnn2-c2ccccc2)CC1	11%
O=C(COc1ccccc1)NCc1n[nH]c(=S)n1-c1ccccc1	17.5%
CCC(C)(C)n1nnnc1C(c1ccc2ncccc2c1)N1CCCC(C)C1 (stereo not drawn)	-13.6%
COc1cc(OC)c(OC)cc1CN1CCCC(C(=O)N2CCCC2)C1.O=C(O)C(=O)O (stereo not drawn)	17.4%
O=C(Nc1ccc2c(c1)OCCO2)c1cnn(-c2ccccc2)n1	-6.02%
Cc1cccc(NC(=O)/C=C/c2ccc3c(c2)OCO3)n1	19.1%
COc1ncnc2c1ncn2CC1COC(C)(C)O1 (stereo not drawn)	15.9%
Cc1cc(N2CCN(c3ccc([N+](=O)[O-])c4cccnc34)CC2)c2ccccc2n1	-64.3%
CN(Cc1ccccc1)C(=O)CNC(=O)Cn1cnc2ccccc2c1=O	-7.88%
O=S(=O)(Cc1cc(-c2ccccc2Cl)no1)c1ccccc1	-51%
CC(=O)Nc1sc2c(c1C(N)=O)CCN(Cc1ccccc1)C2.Cl	-23.3%
Cc1ccc(C(=O)N[C@@H](C)CN2C3=NC[C@H](C(C)C)N3C[C@H]2Cc2ccc(O)cc2)cc1Br	-77.7%
COc1ccc(CCn2c(SCC(=O)Nc3cc(C)on3)nc3ccccc3c2=O)cc1OC	0.454%
COc1ccc(OCc2cccc(C(=O)N3CCCC3)c2)cc1	-3.08%
Cl.NC(=NCc1ccccc1)c1cccc([N+](=O)[O-])c1	-20%
Cc1ccc(C(=O)/C=C/Nc2ccccn2)cc1	-1.05%
Br.CC1(C)OC(c2ccccc2)=C/C(=C/C=Nc2ccccc2)O1	-12.9%
Br.CCn1c(=N)n(Cc2ccccc2F)c2ccccc21	-37.5%
CCOC(=O)C(=O)Nc1nnc(CCc2ccccc2)s1	6.37%
COc1ccc(N2CCN(C(=O)COC(=O)Cc3c(F)cccc3Cl)CC2)cc1	-79%
Cl.OC(COc1ccc2c(c1)OCO2)CN1CCN(c2ccccc2)CC1 (stereo not drawn)	-2.44%
O=[N+]([O-])c1ccc(OCCCCCN2CCOCC2)cc1	-58.6%
COc1cc2c(cc1O)C[C@H]1c3c(cc(O)c(OC)c3-2)CCN1C	-70.1%

Structure (SMILES)	hERG current change (%, negative = inhibition) at 10uM
O=[N+]([O-])c1ccc(NCCNCCOc2nonc2-c2ccccc2)c([N+](=O)[O-])c1	-68.6%
COc1ccc(-c2nc(C#N)c(N3CCC(C(N)=O)CC3)o2)cc1	-15.6%
CCOC(=O)c1nn(-c2ccccc2F)c(-c2ccccc2)c1C(=O)c1ccccc1	7.34%
COc1ccccc1CN(C)C(=O)c1ccccc1Sc1ccccc1C#N	-25%
CC(=O)n1cc([C@H]2C=C(C(=O)N3CCOCC3)O[C@@H](OCc3ccc(CO)cc3)C2)c2ccccc21	-55.2%
O=C(/C=C/c1ccc(OC2CSC2)cc1)c1ccccc1	10.1%
CC(=O)N=c1c(C#N)cc2c(=O)n3cccc(C)c3nc2n1CCCOC(C)C	-50.4%
CCCN1C2CCCC1CC(NC(=O)Nc1cccc(C(C)=O)c1)C2 (stereo not drawn)	-5.62%
Cc1ccc(N2CCN(CCCN3C(=O)C4CCCN4C3=O)CC2)cc1.Cl (stereo not drawn)	-7.45%
COc1ccc(CCC(C)NCC(C)c2ccccc2)cc1 (stereo not drawn)	-48.3%
COc1ccc(OC)c(NC(=O)C2CCCN(S(=O)(=O)c3ccc(-n4cnnn4)cc3)C2)c1 (stereo not drawn)	-12.5%
COc1ccc(S(=O)(=O)N2CCN(C(=O)c3ccc(C)o3)CC2)cc1	-5.16%
Cn1c(SC2CCCCC2=O)nnc1-c1ccccc1F (stereo not drawn)	9.45%
C[C@H]1CN(C2CCCCC2)C(=O)[C@@H]1CC(=O)NCc1ccccc1	-6.72%
O=C(Nc1ccccn1)c1cc(-c2cccc(Cl)c2)nc2ccccc12	13.3%
O=[N+]([O-])c1ccc(NCCNS(=O)(=O)c2ccccc2)cc1	-38.9%
O=C(O)C1CCCCC1C(=O)Nc1nc(-c2ccc(Cl)s2)cs1 (stereo not drawn)	13.7%
COCCn1c(Cc2ccccc2)nnc1SCC(=O)N1CCCCC1C (stereo not drawn)	7.49%
O=C(COc1ccccc1)NCc1ccccc1	4.64%
COc1ccc(C(=O)N2CCC(C(=O)N3CCN(c4ccc(OC)cc4)CC3)CC2)cc1	-43.5%
O=C(Nc1cc([N+](=O)[O-])ccc1N1CCOCC1)c1ccco1	-25.6%
